“And” between values parts separate entries of the source, which are not always exact repeats. Equal entries are not always repeated. Among all 5,500 compounds or so, about 2,000 (36%) were called active. Inconclusive results (about 18%) are left out. Rule as the data show it: active = normalized growth mostly below about 0.91 (no sharp cut-off); inconclusive = no clear call, values can overlap the other calls; inactive = mostly above about 0.92. The list shows a part of the results.
Assay: chemical genetic growth profiling, strain panel (AID 1159580);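 also: tested at 20 µM; growth read once vehicle control cultures reached saturation at 30 °C; 1 = growth at the plate median or of vehicle wells; lower values mean less growth of the strain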
Conditions: growth OD

Measured: normalized growth

NC(=O)CN1CCCC1=O
inactive: S. cerevisiae deletion strains, locus YKL009W, strain mrt4, stronger effect = lower value 1.01 | S. cerevisiae deletion strains, locus YKL068W, stronger effect = lower value 1 | S. cerevisiae deletion strains, locus YKL085W, strain MDH1 (second series), stronger effect = lower value 1.02 | S. cerevisiae deletion strains, locus YKL085W, strain MDH1, stronger effect = lower value 1.02 | S. cerevisiae deletion strains, locus YKL160W, strain elf1, stronger effect = lower value 0.967 | S. cerevisiae deletion strains, locus YKL190W, strain CNB1, stronger effect = lower value 1 | S. cerevisiae deletion strains, locus YKR001C, strain vps1, stronger effect = lower value 1.01 | S. cerevisiae deletion strains, locus YKR026C, strain gcn3, stronger effect = lower value 0.992 | S. cerevisiae deletion strains, locus YKR091W, strain srl3, stronger effect = lower value 0.995 | S. cerevisiae deletion strains, locus YLL001W, strain dnm1, stronger effect = lower value 0.958 | S. cerevisiae deletion strains, locus YLL026W, stronger effect = lower value 0.999 | S. cerevisiae deletion strains, locus YLL041C, strain sdh2, stronger effect = lower value 0.992 | S. cerevisiae deletion strains, locus YLR027C, strain aat2, stronger effect = lower value 0.999 | S. cerevisiae deletion strains, locus YLR039C, strain RIC1, stronger effect = lower value 1.01 | S. cerevisiae deletion strains, locus YLR058C, strain SHM2, stronger effect = lower value 1.01 | S. cerevisiae deletion strains, locus YLR102C, strain apc9, stronger effect = lower value 1.01 | S. cerevisiae deletion strains, locus YLR113W, strain HOG1, stronger effect = lower value 0.954 | S. cerevisiae deletion strains, locus YLR221C, strain rsa3, stronger effect = lower value 0.989 | S. cerevisiae deletion strains, locus YLR258W, strain gsy2, stronger effect = lower value 0.99 | S. cerevisiae deletion strains, locus YLR262C, strain YPT6 (second series), stronger effect = lower value 0.987 | S. cerevisiae deletion strains, locus YLR262C, strain YPT6, stronger effect = lower value 1.02 | S. cerevisiae deletion strains, locus YLR268W, strain sec22, stronger effect = lower value 1.01 | S. cerevisiae deletion strains, locus YLR320W, strain mms22, stronger effect = lower value 0.958 | S. cerevisiae deletion strains, locus YLR330W, strain CHS5, stronger effect = lower value 0.996 | S. cerevisiae deletion strains, locus YLR342W, strain FKS1 (second series), stronger effect = lower value 1.02 | S. cerevisiae deletion strains, locus YLR342W, strain FKS1, stronger effect = lower value 0.98 | S. cerevisiae deletion strains, locus YLR357W, strain rsc2, stronger effect = lower value 0.977 | S. cerevisiae deletion strains, locus YLR370C, strain arc18, stronger effect = lower value 0.99 | S. cerevisiae deletion strains, locus YLR371W, strain rom2, stronger effect = lower value 1.01 | S. cerevisiae deletion strains, locus YLR384C, strain iki3, stronger effect = lower value 0.977 | S. cerevisiae deletion strains, locus YLR418C, strain cdc73, stronger effect = lower value 1.01 | S. cerevisiae deletion strains, locus YML016C, strain PPZ1, stronger effect = lower value 0.999 | S. cerevisiae deletion strains, locus YML032C, strain rad52, stronger effect = lower value 1.01 | S. cerevisiae deletion strains, locus YML120C, strain ndi1, stronger effect = lower value 0.983 | S. cerevisiae deletion strains, locus YML124C, strain tub3, stronger effect = lower value 1.01 | S. cerevisiae deletion strains, locus YMR058W, strain fet3, stronger effect = lower value 0.988 | S. cerevisiae deletion strains, locus YMR078C, strain ctf18, stronger effect = lower value 1 | S. cerevisiae deletion strains, locus YMR125W, strain sto1, stronger effect = lower value 0.996 | S. cerevisiae deletion strains, locus YMR129W, stronger effect = lower value 1 | S. cerevisiae deletion strains, locus YMR205C, strain PFK2, stronger effect = lower value 0.973 | S. cerevisiae deletion strains, locus YMR223W, strain ubp8, stronger effect = lower value 1.01 | S. cerevisiae deletion strains, locus YMR231W, strain pep5, stronger effect = lower value 0.997 | S. cerevisiae deletion strains, locus YMR263W, strain SAP30, stronger effect = lower value 0.993 | S. cerevisiae deletion strains, locus YMR307W, strain GAS1, stronger effect = lower value 1.06 | S. cerevisiae deletion strains, locus YNL067W, strain RPL9B, stronger effect = lower value 1.01 | S. cerevisiae deletion strains, locus YNL071W, strain lat1, stronger effect = lower value 0.991 | S. cerevisiae deletion strains, locus YNL128W, strain TEP1, stronger effect = lower value 1.05 | S. cerevisiae deletion strains, locus YNL153C, strain GIM3, stronger effect = lower value 0.979 and 1.17 | S. cerevisiae deletion strains, locus YNL175C, strain NOP13, stronger effect = lower value 0.997 | S. cerevisiae deletion strains, locus YNL183C, strain NPR1, stronger effect = lower value 0.915 | S. cerevisiae deletion strains, locus YNL197C, strain WHI3, stronger effect = lower value 1.01 | S. cerevisiae deletion strains, locus YNL209W, strain ssb2, stronger effect = lower value 0.998 | S. cerevisiae deletion strains, locus YNL224C, strain SQS1, stronger effect = lower value 0.995 | S. cerevisiae deletion strains, locus YNL233W, strain BNI4, stronger effect = lower value 0.985 | S. cerevisiae deletion strains, locus YNL248C, strain rpa49, stronger effect = lower value 0.982 | S. cerevisiae deletion strains, locus YNL250W, strain rad50, stronger effect = lower value 1 | S. cerevisiae deletion strains, locus YNL271C, strain bni1, stronger effect = lower value 1.01 | S. cerevisiae deletion strains, locus YNL298W, strain CLA4, stronger effect = lower value 1.03 | S. cerevisiae deletion strains, locus YNL307C, strain MCK1, stronger effect = lower value 1.03 | S. cerevisiae deletion strains, locus YNL322C, strain KRE1 (second series), stronger effect = lower value 0.992 | S. cerevisiae deletion strains, locus YNL322C, strain KRE1, stronger effect = lower value 1 | S. cerevisiae deletion strains, locus YNR049C, strain mso1, stronger effect = lower value 0.99 | S. cerevisiae deletion strains, locus YNR052C, strain pop2, stronger effect = lower value 1.01 | S. cerevisiae deletion strains, locus YOL006C, strain TOP1, stronger effect = lower value 1.04 | S. cerevisiae deletion strains, locus YOL012C, strain htz1 0.826 | S. cerevisiae deletion strains, locus YOL147C, strain pex11, stronger effect = lower value 1.01 | S. cerevisiae deletion strains, locus YOR001W, strain rrp6, stronger effect = lower value 1.01 | S. cerevisiae deletion strains, locus YOR061W, strain CKA2, stronger effect = lower value 1.01 | S. cerevisiae deletion strains, locus YOR069W, strain VPS5, stronger effect = lower value 1.01 | S. cerevisiae deletion strains, locus YOR070C, strain gyp1, stronger effect = lower value 0.993 | S. cerevisiae deletion strains, locus YOR080W, strain dia2, stronger effect = lower value 0.994 | S. cerevisiae deletion strains, locus YOR083W, strain WHI5 (second series), stronger effect = lower value 0.99 | S. cerevisiae deletion strains, locus YOR083W, strain WHI5, stronger effect = lower value 0.968 | S. cerevisiae deletion strains, locus YOR106W, strain vam3, stronger effect = lower value 0.967 | S. cerevisiae deletion strains, locus YOR136W, strain idh2, stronger effect = lower value 1 | S. cerevisiae deletion strains, locus YOR144C, strain elg1, stronger effect = lower value 0.998 | S. cerevisiae deletion strains, locus YOR184W, strain ser1, stronger effect = lower value 1 | S. cerevisiae deletion strains, locus YOR231W, strain MKK1, stronger effect = lower value 0.984 | S. cerevisiae deletion strains, locus YOR265W, strain rbl2, stronger effect = lower value 0.992 | S. cerevisiae deletion strains, locus YOR270C, strain vph1, stronger effect = lower value 0.97 | S. cerevisiae deletion strains, locus YOR290C, strain snf2, stronger effect = lower value 0.99 | S. cerevisiae deletion strains, locus YOR316C, strain cot1, stronger effect = lower value 1.02 | S. cerevisiae deletion strains, locus YPL051W, strain arl3, stronger effect = lower value 0.99 | S. cerevisiae deletion strains, locus YPL055C, strain LGE1, stronger effect = lower value 0.968 | S. cerevisiae deletion strains, locus YPL078C, strain atp4, stronger effect = lower value 0.979 | S. cerevisiae deletion strains, locus YPL106C, strain sse1, stronger effect = lower value 0.958 | S. cerevisiae deletion strains, locus YPL240C, strain hsp82, stronger effect = lower value 0.999 | S. cerevisiae deletion strains, locus YPL241C, strain CIN2, stronger effect = lower value 1.01 and 1 | S. cerevisiae deletion strains, locus YPL256C, strain CLN2, stronger effect = lower value 0.979 | S. cerevisiae deletion strains, locus YPR119W, strain clb2, stronger effect = lower value 1 | S. cerevisiae deletion strains, locus YPR141C, strain kar3, stronger effect = lower value 1.01 | S. cerevisiae deletion strains, locus YPR163C, strain tif3, stronger effect = lower value 1.01 | S. cerevisiae deletion strains, locus YPR167C, strain met16, stronger effect = lower value 1 | S. cerevisiae deletion strains, strain wtn01, stronger effect = lower value 1.01 | S. cerevisiae strains, strain wild type, stronger effect = lower value 1
